Compounds with a hit are over-represented: about 5.5% of the library has one in this group of screens.
Integrin act MD – activators of alpha7 integrin expression for muscular dystrophy; alpha7betagal myoblasts, beta-gal FDG fluorescence, 48 h; Potency, µM (doses to about 38.3 µM), usual class: activators; actives 0.064% (n = 350,000); AID 624291; also: nearly all actives have a fitted effect of over 60% in size
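alpha7betagal+/- myoblasts (passage 13, 250/well) treated 48 h at 37C with compounds at 1:260 dilution of DMSO stock. Lysed, then beta-galactosidase activity read as FDG fluorescence (ex 480/em 540) after 30 min, with pre-read for autofluorescence.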
Mito fusion yeast – inhibitors of mitochondrial division or activators of mitochondrial fusion | S. cerevisiae fusion-defective mutant growth rescue, CellTiterGlo 48 h | Potency, µM (top dose mostly 46.1 µM), usual class: activators | actives 0.23% (n = 320,000) | AID 485298; also: nearly all actives have a fitted effect of over 45% in size
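Read-out: ATP-based luminescence (CellTiterGlo, 10 min ambient) reporting growth of fusion-defective ts yeast after 48 hours at 37C on glycerol/ethanol YPEG medium in the presence of compound.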
BCR signal inh – inhibitors of chronic active B-cell receptor signaling; ABC-DLBCL IkBa-CBG/CBR reporter, luminescence ratio, 4 h; Potency, µM (top dose mostly 46.1 µM), usual class: inhibitors; actives 0.05% (n = 340,000); active = well fitted inhibition curve with a large enough effect in the signal ratio, with a control signal flat, not every such curve was filed as active; inconclusive = small, poorly fitted or top-dose-only effect, or effect the other way, or a change in a side signal; the % refers to the signal ratio
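Concentration-response series (up to 46 uM) were applied to TMD8 dual-reporter cells for 4 h at 37C with doxycycline. Green/red ratio, after filter-overlap correction, defined %Activity; red signal alone was normalised to basal cells and zero luminescence.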
VP16 counter – counter-screen for ROR gamma inhibitors: Gal4-VP16 reporter. Drosophila S2 Gal4-VP16 UAS-luciferase, luminescence, 20 h. Potency, µM (top dose mostly 53.6 µM), most hits filed as inhibitors. actives 3.5% (n = 310,000);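 also: Gal4-VP16 expression switched on by copper sulfate through the metallothionein promoter; nearly all actives have a fitted effect of over 50% in size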
RORg inh – blocks mouse ROR gamma transcriptional activity. Potency, µM (series often up to 53.6 µM), most hits filed as inhibitors. Drosophila S2 Gal4-RORgamma UAS-luciferase reporter, 20 h. P51450. actives 5.4% (n = 310,000); also: nearly all actives have a fitted effect of over 60% in size
Target sequence (P51450 whole entry, looked up, the tested form may be a part): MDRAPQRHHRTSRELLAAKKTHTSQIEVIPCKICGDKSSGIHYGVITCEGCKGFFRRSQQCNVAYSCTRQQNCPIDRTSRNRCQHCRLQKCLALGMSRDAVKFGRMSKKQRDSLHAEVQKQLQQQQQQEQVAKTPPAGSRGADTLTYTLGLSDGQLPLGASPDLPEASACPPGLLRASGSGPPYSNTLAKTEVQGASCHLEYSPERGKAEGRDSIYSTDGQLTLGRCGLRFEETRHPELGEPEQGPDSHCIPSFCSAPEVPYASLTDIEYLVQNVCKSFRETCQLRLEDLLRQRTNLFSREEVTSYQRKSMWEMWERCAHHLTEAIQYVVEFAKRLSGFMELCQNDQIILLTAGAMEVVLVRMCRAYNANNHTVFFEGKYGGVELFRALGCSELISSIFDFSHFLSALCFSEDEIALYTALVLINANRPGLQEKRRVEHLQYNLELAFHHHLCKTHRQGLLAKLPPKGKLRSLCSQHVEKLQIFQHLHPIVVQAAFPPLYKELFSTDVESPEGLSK
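Read-out: Photinus luciferase luminescence; inhibitors lower reporter signal. Insect Schneider cells with Gal4-ROR gamma fusion under metallothionein promoter, UAS reporter; 700 uM final copper sulfate induction, 20 hr, ambient temperature.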
uPA surface inh – blocks generation of uPA at the cell surface | cell surface uPA generation assay, qHTS | Potency, µM (doses to about 38.3 µM), actives largely listed as inhibitors | actives 0.31% (n = 330,000); active = well fitted inhibition curve with a large enough effect; inconclusive = small, poorly fitted or top-dose-only effect; inactive = no such curve, though single readings can be large or run the other way; tested in mouse RAW 264.7 cells; also: nearly all actives have a fitted effect of over 55% in size
Large screens that a line does not name were inactive. Unless noted, calls follow the shape of the dose curve; as a rule, active = well fitted curve in the direction sought with a large enough effect; inconclusive = small, poorly fitted or top-dose-only effect, or another doubt; inactive = no such curve, though single readings can be large; an effect the other way counts as inactive or inconclusive.

COCCn1c(=O)c(-c2cccc(C#N)c2)nc2cnc(N(C)C)nc21	none (no result: Integrin act MD, Mito fusion yeast, BCR signal inh, uPA surface inh)
CCNC(=S)N/N=C/c1ccc(-c2ccccc2)o1	BCR signal inh inconclusive, VP16 counter 1.4µM, RORg inh 0.32µM
O=CN1c2ccccc2CSc2ccccc21	none (no result: Mito fusion yeast, BCR signal inh, VP16 counter, RORg inh)
COc1cc2c(cc1OC)C(CC#N)=NC(C)(C)C2	BCR signal inh 16.4µM
S=C1NC2=C(CCCC2=C2SCCS2)C(c2ccccc2)N1 (stereo not given)	VP16 counter inconclusive, RORg inh 7.1µM
O=C(NNc1nc(-c2ccc(Br)cc2)cs1)c1ccco1	VP16 counter inconclusive, RORg inh 5.6µM, uPA surface inh inconclusive
CCOc1ccc(NC(=S)N(CCCN2CCCC2)Cc2cccn2Cc2ccc(Cl)cc2)cc1	BCR signal inh inconclusive, RORg inh 13µM
NCCNCCN	none (no result: Integrin act MD, Mito fusion yeast, BCR signal inh, uPA surface inh)
Cc1ccc(OCC(=O)NNC(=O)CSc2ncc(C#N)c(N)n2)cc1	VP16 counter inconclusive, RORg inh 0.71µM
O=S(=O)(NCC(c1ccco1)S(=O)(=O)c1ccccc1)c1cc(F)ccc1F (stereo not given)	none (no result: Integrin act MD, Mito fusion yeast, VP16 counter, RORg inh, uPA surface inh)
COc1cc([N+](=O)[O-])cc(/C=N/NC(=O)c2cncc(Br)c2)c1O	BCR signal inh inconclusive, VP16 counter inconclusive, RORg inh 2.8µM
CN(C)c1ncnc2c1ncn2C1OC(CO)C(O)C1O (stereo not given)	none
Cc1c(Cl)cccc1NC(=S)N1CCN(Cc2ccc3c(c2)OCO3)CC1	VP16 counter 14µM, RORg inh 11µM
Cc1cc(NC(=O)C(C)SCC(=O)OC(C)C(=O)Nc2ccc(F)cc2Cl)no1 (stereo not given)	BCR signal inh inconclusive (no result: VP16 counter, RORg inh)
CCc1ccccc1Nc1nn2c(=O)c3ccc(C(=O)NCCCOC(C)C)cc3nc2s1	none (no result: Integrin act MD, VP16 counter, RORg inh, uPA surface inh)
CC(C)(C)C1CCC(=NNc2nc3ccccc3[nH]2)CC1 (stereo not given)	BCR signal inh inconclusive, RORg inh 18µM
CC[C@H](C)[C@H](NC(=O)[C@H](C)NC(=O)CNC(=O)[C@H](CCCCN)NC(=O)[C@H](CC(N)=O)NC(=O)[C@H](CO)NC(=O)CN)C(=O)N[C@H](C(=O)NCC(=O)N[C@@H](CC(C)C)C(=O)N[C@@H](CCSC)C(=O)O)[C@@H](C)CC	none (no result: Integrin act MD, Mito fusion yeast, BCR signal inh, uPA surface inh)
CCOC(=O)c1cnc2ccc(C)cc2c1Sc1ccc(F)cc1	BCR signal inh inconclusive, VP16 counter 28µM, RORg inh inconclusive
O=C(O)c1cc(-c2ccc(/C=N/NC(=S)Nc3ccccc3)o2)ccc1Cl	Integrin act MD inconclusive, BCR signal inh inconclusive, RORg inh 11.2µM
COC(CN(C)C(=O)C1CCCN(S(=O)(=O)c2ccc3c(c2)oc(=O)n3C)C1)OC (stereo not given)	none
COCCCNC(=S)NCCNc1nc2c(C)c(C)ccc2cc1C#N	VP16 counter inconclusive, RORg inh 18µM
COc1ccc(C(=O)/C=C/Nc2cccc(O)c2)cc1	BCR signal inh inconclusive, VP16 counter 2µM, RORg inh 10µM
Nc1ccc(S(=O)(=O)Nc2cccc3cccnc23)cc1	VP16 counter 11µM, RORg inh 4µM (no result: Integrin act MD, Mito fusion yeast, BCR signal inh, uPA surface inh)
CCOc1cc2[nH]c(=S)n(CCCN3CCOCC3)c(=O)c2cc1OCC	BCR signal inh inconclusive (no result: uPA surface inh)
O=C(/C=C/c1ccccc1)NC(=S)Nc1ccc(CN2CCOCC2)cc1	VP16 counter inconclusive, RORg inh 3.98µM
N#CCCn1cc(C(=O)Nc2ccccc2Br)c(-c2cc3ccccc3o2)n1	VP16 counter 7.9µM, RORg inh inconclusive
CCOC(=O)c1c(NC(=O)C2CCCO2)sc(C(N)=O)c1C (stereo not given)	none
Cc1cccc(-n2cc(CN3CCCN(C=O)CC3)c(-c3cccc(F)c3)n2)c1	BCR signal inh inconclusive
O=C(NN=C1CCCCCC1)c1cc2ccccc2cc1O	VP16 counter inconclusive, RORg inh inconclusive
O=C(N/N=C\c1ccc([N+](=O)[O-])o1)c1cncc(Br)c1	BCR signal inh inconclusive, VP16 counter inconclusive, RORg inh inconclusive
COc1ccc(N(C(=O)C(C)C)S(=O)(=O)c2ccc3ccccc3c2)cc1	uPA surface inh 1.8µM
O=C(N/C=C/n1cnc2cc(C(F)(F)F)ccc21)c1ccccc1F	BCR signal inh inconclusive
N=c1ccn(Cc2cccc(F)c2)cc1	VP16 counter 10µM, RORg inh inconclusive
CCc1c(C)nc2ncnn2c1NCCc1ccc(OC)cc1	VP16 counter 18µM (no result: uPA surface inh)
COc1ccc(-n2cccc2C=O)cc1	BCR signal inh inconclusive
CCOC(=O)c1c(NC(=O)c2nn(C)cc2[N+](=O)[O-])sc(C)c1C	none
Cc1ccc(C)c(-c2ccc(C(=O)O)o2)c1	RORg inh 12.6µM (no result: Integrin act MD, Mito fusion yeast, BCR signal inh, uPA surface inh)
CC(C)C[C@H](NC(=O)c1[nH]cnc1C(=O)N[C@@H](C)C(=O)OC(C)(C)C)C(=O)OCc1ccccc1	VP16 counter inconclusive, RORg inh 16µM, uPA surface inh inconclusive
CCN(CC)CCn1c(NC(=O)c2ccc(Cl)cc2)nc2ccccc21	BCR signal inh inconclusive, VP16 counter 2.5µM, RORg inh 2µM
CCN(CC)c1ccc(C(=O)NC(=S)N2CCN(Cc3ccc4c(c3)OCO4)CC2)cc1	VP16 counter 7.1µM, RORg inh 6.3µM
COc1ccc(-n2cnnc2SCC(=O)c2ccc(S(=O)(=O)N3CCOCC3)cc2)cc1	BCR signal inh inconclusive, VP16 counter 20µM, RORg inh inconclusive
O=C(NNC(=S)NC1CCCCC1)c1ccccc1Br	BCR signal inh inconclusive, VP16 counter inconclusive, RORg inh 1.1µM
CC(C)CN(C(=O)C1CCCO1)C1CCS(=O)(=O)C1 (stereo not given)	none (no result: VP16 counter, RORg inh)
C[C@]12c3[nH]c4ccccc4c3CCN1C(=O)C(CC(=O)NCc1ccco1)C[C@@H]2C(=O)N1CCOCC1 (stereo not given in full)	uPA surface inh inconclusive (no result: Mito fusion yeast, VP16 counter, RORg inh)
Nc1ccc(O)c(-c2nc3ccccc3s2)c1	RORg inh inconclusive
COc1cccc(N/C=C/C(=O)c2ccc(Br)cc2)c1	none (no result: Mito fusion yeast, BCR signal inh, VP16 counter, RORg inh)
O=C(NNC(=O)c1cccc([N+](=O)[O-])c1)c1ccncc1	BCR signal inh inconclusive
COc1ccc(Br)cc1CNC(=O)Cn1nc(C)n2cccc2c1=O	Integrin act MD inconclusive
Cc1cccc(NC(=O)CSc2nc(C)c(Cc3ccccc3)c(=O)[nH]2)c1C	BCR signal inh inconclusive (no result: Integrin act MD, uPA surface inh)
Cc1ccn2cc(C(=O)Nc3ccc4c(c3)OCCO4)nc2c1	Integrin act MD inconclusive, BCR signal inh inconclusive, VP16 counter 4.5µM, RORg inh 1.3µM, uPA surface inh inconclusive
CCn1ccnc1CN(C)Cc1nc(-c2cccc(Cl)c2)no1	RORg inh 17.8µM

From PubChem BioAssay
